Relative cell viability data for nine compounds are collected here from the supplement of paper PMC9588786.

± gives the standard deviation of the averaged measurements.
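Note: viability read as CCK-8 absorbance at 450 nm in cells co-exposed to the GPX4 inhibitor RSL3, relative to a 0.01% DMSO vehicle control.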

The test has as its system HT-1080. The experiment in a line: relative cell viability with RSL3 co-treatment (fraction of control); higher = stronger protection from RSL3-induced ferroptosis (higher viability). Particulars: 10 µM.
In the case of `COc1ccc(N(C(=O)Oc2c(C)cccc2C)c2ccnc(Nc3ccc(N4CCN(C)CC4)cc3)n2)c(OC)c1`, the relative cell viability turned out to be 0.8133 ± 0.0058.
In the case of `C/C(O)=C(\C#N)C(=O)Nc1cc(Br)ccc1Br`, the relative cell viability was found to be 0.54 ± 0.085.
Regarding `Cn1cc(C2=C(c3cn(C4CCN(Cc5ccccn5)CC4)c4ccccc34)C(=O)NC2=O)c2ccccc21`, the relative cell viability is 0.807 ± 0.061.
The figure for `CCN1CCN(C(=O)Cc2ccc(Nc3ncc(F)c(Nc4ccc(C(=O)Nc5ccccc5Cl)cc4)n3)cc2)CC1` [Aurora A Inhibitor I] is 0.473 ± 0.13; for `CC(C)(C)c1cc(C=C(C#N)C#N)cc(Br)c1O` it is 0.473 ± 0.015.
Consider `CC(C)(C)c1cc(C=C(C#N)C#N)cc(C(C)(C)C)c1O` [Tyrphostin 9], for which the relative cell viability came out at 0.413 ± 0.021.
The figure for `COc1ccc2c(c1)/C(=C/c1cnc[nH]1)C(=O)N2` is 0.797 ± 0.011; for `Cc1ccccc1-n1c(Cn2ncc3c(N)ncnc32)nc2cccc(C)c2c1=O` it is 0.727 ± 0.049.
`O=c1[nH]c2ccc(Cl)cc2c(N[C@@H]2CN3CCC2CC3)c1-c1nc2ccccc2[nH]1`: the relative cell viability was determined as 0.63 ± 0.046.
